A selection: hits, their analogues and other compounds. The true share with any hit is near 5.7%.
HepG2 viability: qHTS for Inhibitors of TGF-b: Cytotox Counterscreen. HepG2 CAGA-GFP viability, ATP luminescence, 18 h. Potency, µM (highest dose often 46.1 µM), for inactives: at the highest dose activity change, negative = cytotoxicity, hits mostly cytotoxic. 410,000 tested, 0.76% active; further: potency means the concentration at half of the fitted maximal effect
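HepG2 CAGA-GFP cells (1000/well, DMEM with 1% FBS) received compound, then TGF-beta at 500 pg/mL final, and were incubated 18 hours at 37 degrees C. Viability was read by CellTiter-Glo luminescence. Media-only wells were set as complete cell-killing and DMSO as no toxicity.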
ATXN2 expr inh: Primary qHTS for Inhibitors of ATXN expression. HEK-293 ATXN2-luciferase reporter, luminescence, 24 h. Potency, µM (top dose mostly 57 µM), for inactives: at the highest dose activity change, negative = inhibition, hits mostly inhibitors. 360,000 tested, 0.72% active; further: potency means the concentration at half of the fitted maximal effect; on the % scale 0 is the no-effect control and ±100 the full control effect; nearly all actives have a fitted effect of over 55% in size
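ATXN2-luciferase reporter cells (luciferase flanked by upstream and downstream ATXN2 gene portions) were treated 24 h at 37 °C with compounds at up to 57 uM. SteadyGlo luminescence gave expression; GF-AFC fluorescence gave viability.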
TGFb SMAD3 inh: qHTS for Inhibitors of TGF-b; HepG2 CAGA-GFP TGF-b/SMAD3 reporter, GFP fluorescence, 18 h; TGF-beta stimulated, 500 pg/mL final; Potency, µM (titrated, usually from 46.1 µM), inactives show at the highest dose activity, negative = inhibition, hits mostly inhibitors; 410,000 tested, 1.2% active; AID 588855, 2011; further: potency means the concentration at half of the fitted maximal effect; on the % scale 0 is the no-effect control and ±100 the full control effect; nearly all actives have a fitted effect of over 65% in size
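Smad-responsive CAGA-GFP expression was quantified in HEPG2 cells exposed to compounds and 500 pg/mL final TGF-beta for 18 h at 37 degrees C; unstimulated wells defined full inhibition.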
IL-1B inflam inh: qHTS for Inhibitors of Inflammasome Signaling: IL-1-beta AlphaLISA Primary Screen; activity change, % at 57.5 µM; 360,000 tested, 4.7% active; THP-1 LPS/ATP IL-1B secretion, AlphaLISA, 16 h; active compounds read low; in the data active means activity change below about -50%; inconclusive means mostly about -30% to -49%; further: on the % scale 0 is the no-effect control and ±100 the full control effect
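Secreted IL-1B measured by AlphaLISA bead assay after 16 h compound exposure of THP-1 cells; compounds (final up to 57.5 uM) added 1 h before LPS (250 ng/mL) and ATP (1.25 mM) stimulation; lower signal means less secretion.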
ATXN viability: Viability Counterscreen for Primary qHTS for Inhibitors of ATXN expression; S2 cells (HEK-293 line with an ATXN2-luciferase reporter) viability, CellTiter-Fluor protease fluorescence, 24 h; 400,000 tested, 0.49% active; Potency, µM (top dose mostly 56.7 µM), actives largely listed as cytotoxic; AID 651635, 2014; further: potency means the concentration at half of the fitted maximal effect; nearly all actives have a fitted effect of over 40% in size
Starred values were filed as active, the others as inactive; i = inactive; ? = inconclusive; . = no result shown; [ ] = dose if it differs, or a comment. Unless noted, the call rests on the fitted dose curve; in most records, active means well fitted curve in the direction sought with a large enough effect; inconclusive means small, poorly fitted or top-dose-only effect, or another doubt; inactive means no such curve, though single readings can be large; an effect the other way counts as inactive or inconclusive.

SMILES	HepG2 viability	ATXN2 expr inh	TGFb SMAD3 inh	IL-1B inflam inh	ATXN viability
Cc1ccc(NC(=O)/C=C/c2ccc([N+](=O)[O-])s2)cc1	-13%	-18%	-30%	-96*	i
COc1ccc(Cn2c(=O)c3cccnc3n(CC(=O)Nc3c(C)cc(C)cc3C)c2=O)cc1	3%	1%	7%	.	i
O=C(Cc1ccc(NC(=O)N2CCCCc3ccccc32)cc1)NCc1ccccc1Br	-24%	-24%	-22%	.	?
CC(=O)N1c2ccc(S(=O)(=O)N3CCC(C(=O)NCc4ccccc4)CC3)cc2CC1C (stereo unspecified)	-11%	-1%	-13%	14	i
Cc1cc(OCC(=O)NCCc2nc3ccccc3[nH]2)cc(C)c1Cl	-45%	.	20µM*	.	.
Cc1cc(OCC(=O)Nc2ccc(C(=O)OC3CCCCC3)cc2)cc(C)c1Cl	0%	3%	-18%	.	i
C[C@](Cc1c[nH]c2ccccc12)(NC(=O)OC1C2CC3CC(C2)CC1C3)C(=O)NC[C@H](NC(=O)CCC(=O)O)c1ccccc1 (stereo partly specified)	.	-2%	.	.	.
O=c1c(-c2ccccc2)nc2ccccc2n1C(c1ccccc1)c1nc2ccccc2[nH]1 (stereo unspecified)	.	.	.	-53*	.
O=C(/C=C/c1ccccc1Cl)c1ccc[nH]1	-1%	76%	?	?	i
O=C(COc1ccccc1C(=O)O)Nc1cccc2ccccc12	2%	12%	-5%	16	i
CCN(c1ccccc1)c1nnc(NC(=O)Nc2ccc(Br)cc2F)s1	-23%	.	0%	.	.
O=Cc1c(Sc2ccccc2)nc2ccccn2c1=O	-4%	24%	14%	-114*	i
O=C(/C=C/c1c(F)cccc1Cl)N1CCc2ccccc2C1	-8%	57%	-9%	-63*	i
COc1ccc(C)cc1NC(=O)N1CCN(S(=O)(=O)c2ccc3c(ccn3C)c2)CC1	-1%	-7%	-10%	.	i
CN1CCN(CC(=O)Nc2ccc(Oc3ccccc3)cc2)CC1	-19%	3%	7%	2	i
COc1ccc(-c2cnc(NCc3cc4c(cc3[N+](=O)[O-])OCO4)n2C)cc1	-46%	-24%	?	-51*	i
CC1CCN(S(=O)(=O)c2ccc3c(c2)CCC(=O)N3CC(=O)Nc2cccc(C#N)c2)CC1	-14%	.	?	.	.
COc1ccc(-n2cccc2/C=C/[N+](=O)[O-])cc1	-60%	?	18µM*	-103*	.
CCCc1nc2c(C)cc(Br)cn2c1Cc1ccccc1C(F)(F)F	10µM*	?	?	39	?
CCOC(=O)c1c(-c2ccc(C)cc2)csc1NC(=O)CCN1CC(C)OC(C)C1 (stereo unspecified)	20µM*	-24%	?	-6	i
O=C(Nc1cccc(S(=O)(=O)N2CCCC2)c1)[C@@H]1O[C@H](CO)[C@H](O)[C@H](O)[C@H]1O	10%	-13%	0%	11	i
CN1C2CCC1CC(NC(=O)c1cccc(C(F)(F)F)c1)C2 (stereo unspecified)	0%	-2%	-3%	-12	i
Cc1cc(Cl)ccc1OCC(=O)Nc1cccc(-c2nc3ccccc3o2)c1	3%	.	-3%	.	.
COc1ccc(Cn2c(C3CC3)nc3ccc(NC(=O)c4ccco4)cc3c2=O)cc1	-1%	66%	-18%	-54*	i
Cc1ccc(-n2[nH]c(C)c(/C=N/n3c(C)nc4ccccc4c3=O)c2=O)cc1	6.3µM*	-23%	3%	37	i
SMILES	HepG2 viability	ATXN2 expr inh	TGFb SMAD3 inh	IL-1B inflam inh	ATXN viability
Cc1cccn2c(=O)cc(COc3cccc(NC(=O)COc4ccccc4)c3)nc12	-6%	.	-16%	.	.
COc1ccc(C=C(c2nc3ccccc3s2)c2nc3ccccc3s2)cc1O	-29%	-22%	0%	-98*	?
CCOC(=O)c1ccc(NC(=O)CC2C(=O)N(c3ccc(F)cc3)C(=O)N2Cc2ccc3c(c2)OCO3)cc1 (stereo unspecified)	-18%	-28%	-4%	.	?
CC1=CC(C)(C)N=C(Nc2ccc(C)cc2)S1	-46%	30%	0%	-65*	i
Cc1cc(CNC(=O)c2cnn(-c3nccc(-c4cc(C)sc4C)n3)c2C2CC2)on1	.	.	.	.	i
COc1ccc2nc(N/C(N)=N/C(=S)Nc3ccccc3)nc(C)c2c1	-11%	-19%	-26%	-87*	i
CCOc1cc(CNc2ccc(O)cc2)ccc1OCc1ccc(Cl)cc1Cl	-25%	-11%	?	-106*	i
COc1ccc(-n2cc(-c3ccc(C)cc3)[n+]3c2SCC3)cc1	-30%	?	-18%	-94*	i
Cc1ccnc2cc(Cl)cc(Cl)c12	30%	.	14%	.	.
O=C(COc1ccccc1)Nc1cccc(-c2nc3ccccc3[nH]2)c1	-51%	47%	?	-101*	i
COc1cc(OC)c(-c2oc3ccccc3c(=O)c2O)c(OC)c1	4%	?	?	9	i
O=C1CCN(Cc2cccc(C(F)(F)F)c2)CCN1Cc1ccccn1	.	.	.	.	i
COc1cc(O)c(C(=O)/C=C/c2ccccc2)c(OC)c1	-52%	?	?	-106*	.
CCc1nc2ccc(C(=O)NCCOc3ccc(OC)cc3)cn2c1N(CC)Cc1cccc(Br)c1	-31%	?	?	-69*	?
COc1cccc(-c2ccc(SCc3ccccn3)nn2)c1	-18%	18%	4%	-85*	i
Cc1cccc(C(=O)N(Cc2nc(-c3ccc(Cl)cc3)no2)C(C)C)c1	-8%	?	?	.	i
COc1cccc2sc(N(CCN(C)C)C(=O)/C=C/c3cccs3)nc12	-112%	.	?	-6	?
CCN(CC)c1ccc(C(=C2C=CC(=[N+](CC)CC)C=C2)c2ccccc2)cc1	1.8µM*	0.35µM*	?	-120*	0.89µM*
COC(=O)C(C)NC(=O)N1CCN(c2nnc(C)c3c(C)n(-c4ccc(Cl)cc4)nc23)CC1 (stereo unspecified)	3%	-9%	15%	.	i
COc1cccc(Cn2c(=O)cc(C)c3c(C)nn(-c4ccc(C)cc4)c32)c1	-1%	0%	-16%	.	i
S=C(c1cn(CCOc2ccccc2)c2ccccc12)N1CCCC1	-20%	-18%	?	-21	i
CCOC(=O)Cc1ccc(NC(=O)NCc2c(-n3cccc3)sc3c2CCCC3)cc1	2%	7%	-3%	.	i
COc1cccc(/C=C2/SC(=S)N(CCC(=O)N3CCOCC3)C2=O)c1	-24%	57%	-8%	-95*	i
CSCc1nc2sc(C(=O)Nc3nc(C)cs3)c(C)c2c(=O)[nH]1	-13%	7%[11.3 µM]	6%	57	i
O=C(c1[nH]ncc1-c1ccccc1)C1CO1 (stereo unspecified)	13µM*	1%	-14%	-73*	i
